Screening results as filed in PubChem BioAssay.
nsP2pro primary – blocks chikungunya virus nsP2 protease peptide cleavage; Q8JUX6; FRET peptide cleavage, nsP2pro, fluorescence 1 h; Potency, µM (top dose mostly 24.9 µM), for the others: top-dose activity change, negative = inhibition, actives largely listed as inhibitors; 31,000 tested, 1.1% active; AID 1964107; further: nearly all actives have a fitted effect of over 60% in size
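Enzyme 150 nM, substrate 2.5 uM (both final); Tris-HCl 10 mM pH 8.0 + 0.01% Tween 20; cpd up to 25 uM, 7 pts; 15 min preinc., 1 h RT; fluorescence ex 525/em 598.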
nsP2 cell sec – cell-based CHIKV nsP2 protease inhibition, secondary. Potency, µM (top dose mostly 51.1 µM), for the others: at the top dose activity change, negative = inhibition, hits mostly inhibitors. 450 tested, 10% active. cell-based CHIKV nsP2 protease reporter assay. shares compounds with nsP2pro primary; further: nearly all actives have a fitted effect of over 70% in size
CHIKV NSP2 FL – inhibits full-length CHIKV NSP2 enzyme. Potency, µM (highest dose often 50.7 µM), for the others: at the top dose activity change, negative = inhibition, actives largely listed as inhibitors. shares compounds with nsP2pro primary. Full-length CHIKV NSP2 protease enzymatic counterscreen. 410 tested, 39% active; further: nearly all actives have a fitted effect of over 65% in size
Furin counterscr – selectivity counter-screen for CHIKV nsP2 protease inhibitors: human furin; shares compounds with nsP2pro primary; Recombinant human furin enzymatic counterscreen, fluorogenic substrate; Potency, µM (series often up to 50.6 µM), for inactives: at the top dose activity change, negative = inhibition, actives largely listed as inhibitors; 410 tested, 6% active; AID 1964102
NS23 peptide cs – nsP2pro inhibition on native NS2/3 peptide substrate; Purified CHIKV nsP2 protease, endogenous NS2/3 peptide cleavage; shares compounds with nsP2pro primary; Potency, µM (doses to about 51 µM), for inactives: at the top dose activity change, negative = inhibition, usual class: inhibitors; AID 1964103; 410 tested, 34% active; further: nearly all actives have a fitted effect of over 55% in size
Papain cs – selectivity counter-screen for CHIKV nsP2 protease inhibitors: papain. AID 1964104. shares compounds with nsP2pro primary. 410 tested, 5% active. Potency, µM (series often up to 51 µM), for the others: top-dose activity change, negative = inhibition, hits mostly inhibitors. purified papain protease activity, enzymatic inhibition
Target sequence (P00784 whole entry, looked up): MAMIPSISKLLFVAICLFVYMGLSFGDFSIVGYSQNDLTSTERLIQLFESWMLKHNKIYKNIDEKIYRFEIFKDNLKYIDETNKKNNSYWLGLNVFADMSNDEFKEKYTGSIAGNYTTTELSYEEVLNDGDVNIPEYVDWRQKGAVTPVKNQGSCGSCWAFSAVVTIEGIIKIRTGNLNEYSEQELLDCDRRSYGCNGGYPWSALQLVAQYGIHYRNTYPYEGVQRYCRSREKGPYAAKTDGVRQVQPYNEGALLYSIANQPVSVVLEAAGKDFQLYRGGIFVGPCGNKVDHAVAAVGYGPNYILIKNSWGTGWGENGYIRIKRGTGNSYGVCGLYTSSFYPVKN
nsP2pro confirm – confirmation of CHIKV nsP2 protease inhibitors; shares compounds with nsP2pro primary; CHIKV nsP2 protease enzymatic activity, qHTS; Potency, µM (highest dose often 25.5 µM), for inactives: top-dose activity change, negative = inhibition, most hits filed as inhibitors; 410 tested, 43% active; AID 1964105; further: nearly all actives have a fitted effect of over 75% in size
HCV NS3 4A cs – inhibits HCV NS3/4A protease in an nsP2pro selectivity counterscreen; shares compounds with nsP2pro primary; HCV NS3/4A protease biochemical counterscreen; Potency, µM (doses to about 50.9 µM), actives largely listed as inhibitors; 410 tested, 20% active; further: nearly all actives have a fitted effect of over 55% in size
* hit, by the source's call; i = inactive; u = inconclusive; ! = not active in a repeat; [ ] = remark or other dose. Shown is part of a subset that was picked to be rich in hits. The call rests on the fitted dose curve. On the % scale 0 is the no-effect control and ±100 the full control effect; potency means the concentration at half of the fitted maximal effect.

SMILES	nsP2pro primary	others
OC(CCN1CCCCC1)(c1ccccc1)C1CCCC1 (stereo not drawn)	-6%
Cc1ccc(CNCc2cccn2-c2nnc(N3CCCC3)s2)cc1	-7%
Cc1csc2c(N[C@@H](C)CN3CCN(S(=O)(=O)c4ccc(Cl)c(Cl)c4)CC3)ncnc12	-1%
COC(=O)[C@]12CCC(C)(C)C[C@H]1[C@H]1C(=O)C=C3[C@@]4(C)C=C(C#N)C(=O)C(C)(C)[C@@H]4CC[C@@]3(C)[C@]1(C)CC2	u	nsP2 cell sec=u;CHIKV NSP2 FL=u;Furin counterscr=-3%;NS23 peptide cs=u;Papain cs=u;nsP2pro confirm=u;HCV NS3 4A cs=i
O=C(NCc1nc(-c2ncccn2)no1)c1csc(-c2cccs2)n1	-5%
Cc1ccc(-c2cc(C(=O)NC3CCCCC3)c3ccccc3n2)cc1C	i
O=C(Nc1ccc(-c2ccnc(Nc3ccc(N4CCOCC4)cc3)n2)cc1)[C@@H]1CCCN1	110%
CCCCCOc1ccc(-c2ccc(-c3ccc(C(=O)NC4CC(O)C(O)NC(=O)C5C(O)C(C)CN5C(=O)C(C(C)O)NC(=O)C(C(O)C(O)c5ccc(O)cc5)NC(=O)C5CC(O)CN5C(=O)C(C(C)O)NC4=O)cc3)cc2)cc1 (stereo not drawn)	i
Oc1cc2c(cc1CN1CCN(c3ncccn3)CC1)OCO2	10µM*	nsP2 cell sec=-29%;CHIKV NSP2 FL=u;Furin counterscr=-4%;NS23 peptide cs=16µM*;Papain cs=-3%;nsP2pro confirm=7.1µM*;HCV NS3 4A cs=u
CCCc1ccc(OCC(=O)Nc2scc(-c3cccs3)c2C(=O)OC)cc1	-32%
Cc1cccc(C(=O)Nc2cc3c(cc2N2CCCCC2)n(C)c(=O)n3C)c1	-9%
Cc1cc(C)nc(NC(=S)N2CCN(c3cccc4nccn34)CC2)c1	4%
CC1(C)OC(=O)C=C[C@@]2(C)C1CC(=O)[C@]1(C)C2CC[C@@]2(C)[C@H](c3ccoc3)OC(=O)[C@H]3O[C@]321 (stereo partly drawn)	3.4µM*	nsP2 cell sec=5%[17.6 µM];CHIKV NSP2 FL=u;Furin counterscr=6%[17.3 µM];NS23 peptide cs=-11%[17.2 µM];Papain cs=-4%[17.2 µM];nsP2pro confirm=-28%[8.62 µM];HCV NS3 4A cs=i
O=C(O)c1ccc(-c2noc(-c3ccc(Cl)cc3)n2)cc1	i
O=C(c1ccc(C(F)(F)F)cc1)N1CCCC(C(=O)N2CCC(c3nc4ccncc4[nH]3)CC2)C1 (stereo not drawn)	-7%
COc1cnc(-c2ccc(Cn3c(CC(C)(C)C(=O)O)c(SC(C)(C)C)c4cc(OC[C@@H]5Cc6ccccc6N5C(C)=O)ccc43)cc2)nc1	60%
OC[C@H]1O[C@H](OC[C@H]2O[C@H](O[C@]3(CO)O[C@H](CO)[C@@H](O)[C@@H]3O)[C@H](O)[C@@H](O)[C@@H]2O)[C@H](O)[C@@H](O)[C@H]1O	-18%
Cc1cc(C)nc(NC(=S)N2CCN(c3cccc(Cl)c3Cl)CC2)c1	i
CCOc1ccc(C(=O)Oc2ccc(-c3nc4ccccc4[nH]3)cc2)cc1[N+](=O)[O-]	0%
CC(C)N1C[C@@H](CO)[C@H](c2nc(-c3cccnc3)no2)C1	-13%
Cn1c(=O)cc(SCC(=O)N2CCN(c3ccccc3F)CC2)c2ccccc21	-19%
C[C@@H](O)[C@H]1C(=O)N2C(C(=O)O)=C(S[C@@H]3CN[C@H](C(=O)Nc4cccc(C(=O)O)c4)C3)[C@H](C)[C@H]12	108%
CN(C)C(=O)N1CCN(c2ccc(Cl)nn2)C(=O)C1	-20%[39.2 µM]
Cc1cc(C)nc(NC(=S)N2CCN(c3ccc(C(F)(F)F)cc3[N+](=O)[O-])CC2)c1	0%
CC(C)Sc1ncc(Cl)c(C(=O)Nc2ccc(S(=O)(=O)N(C)c3ccccc3)cc2)n1	-17%
SMILES	nsP2pro primary	others
CC(C)=CCC1=C(O)c2ccccc2C(=O)C1=O	u	nsP2 cell sec=u;CHIKV NSP2 FL=u;Furin counterscr=-11%[100 µM];NS23 peptide cs=u;Papain cs=-27%[100 µM];nsP2pro confirm=-31%[50 µM];HCV NS3 4A cs=i
Cc1oc2c(cc(NS(=O)(=O)c3ccc(C(C)C)cc3)c3ccccc32)c1C(=O)OCc1ccccc1	-21%
CC(C)c1ccc(S(=O)(=O)c2cnc(SCC(=O)Nc3ccc4c(c3)OCCO4)[nH]c2=O)cc1	4µM*	nsP2 cell sec=u;CHIKV NSP2 FL=-14%;Furin counterscr=-8%;NS23 peptide cs=208%;Papain cs=u;nsP2pro confirm=65%;HCV NS3 4A cs=i
C/C=C(\C)C(=O)OC1C[C@@]2(COC(C)=O)O[C@H]2/C=C\[C@@]2(C)O[C@@H]2[C@H]2OC(=O)C(COC(C)=O)=C12 (stereo partly drawn)	3.4µM*	nsP2 cell sec=0%[17.6 µM];CHIKV NSP2 FL=u;Furin counterscr=-8%[17.3 µM];NS23 peptide cs=u;Papain cs=-9%[17.2 µM];nsP2pro confirm=3.5µM*;HCV NS3 4A cs=u
Cc1nn(-c2ccc(F)cc2)c(C)c1[C@@H]1C=C[C@@H](NC(=O)NC(C)C)C1	-8%[39.2 µM]
Cc1cc(Nc2ncnc3ccc(-c4ccc(CNCCS(C)(=O)=O)o4)cc23)ccc1Oc1ccn2ncnc2c1	1.2µM*	nsP2 cell sec=-13%;CHIKV NSP2 FL=4.1µM*;Furin counterscr=-13%;NS23 peptide cs=u;Papain cs=u;nsP2pro confirm=4.5µM*;HCV NS3 4A cs=u
C=C1C(=O)O[C@@H]2C(OC(=O)/C(C)=C\C)/C(C)=C\C(=O)/C=C(\C)C[C@H](O)[C@@H]12 (stereo partly drawn)	u	nsP2 cell sec=u;CHIKV NSP2 FL=-11%[33.5 µM];Furin counterscr=-6%[33.5 µM];NS23 peptide cs=u;Papain cs=-12%[33.5 µM];nsP2pro confirm=-23%[16.7 µM];HCV NS3 4A cs=u
C=CCN1CCN(C(=O)[C@@H]2Cc3c[nH]c4cccc(c34)[C@H](CC(C)C)N2)CC1	-18%[39.2 µM]
O=C(Nc1cnn2ccc(N3CCC[C@@H]3c3cc(F)ccc3F)nc12)N1CC[C@H](O)C1	-8%
O=C(COc1ccccc1CNc1ccccc1)Nc1ccc(F)cc1	-49%
[2H]N[C@@H](Cc1ccccc1)C(=O)N1CCC[C@H]1C(=O)N[C@@H](CCCNC(=N)N)C(=O)N1CCC[C@H]1C(=O)NCC(=O)NCC(=O)NCC(=O)NCC(=O)N[C@@H](CC(N)=O)C(=O)NCC(=O)N[C@@H](CC(=O)O)C(=O)N[C@@H](Cc1ccccc1)C(=O)N[C@@H](CCC(=O)O)C(=O)N[C@@H](CCC(=O)O)C(=O)N[C@H](C(=O)N1CCC[C@H]1C(=O)N[C@@H](CCC(=O)O)C(=O)N[C@@H](CCC(=O)O)C(=O)N[C@@H](Cc1ccc(O)cc1)C(=O)N[C@@H](CC(C)C)C(=O)O)[C@@H](C)CC	-26%[5.1 µM]
CCN(c1ccccc1)S(=O)(=O)c1ccc(NC(=O)c2nc(S(C)(=O)=O)ncc2Cl)cc1	u	nsP2 cell sec=2.6µM*;CHIKV NSP2 FL=4.1µM*;Furin counterscr=-6%;NS23 peptide cs=5.8µM*;Papain cs=-15%;nsP2pro confirm=4.5µM*;HCV NS3 4A cs=i
CCOc1ccc(NC(=O)c2nc(S(=O)(=O)Cc3ccccc3)ncc2Cl)cc1	145%
O=C(O)C(c1ccc2c(c1)OCCO2)N1CCCN(c2ncccn2)CC1 (stereo not drawn)	-4%
O=S(=O)(Nc1ccccc1F)c1ccc(O)c2ncccc12	i
CS(=O)(=O)c1ccc([C@@H](CC2CCCC2)C(=O)Nc2cnccn2)cc1Cl	-4%
C=CCC/C=C/C#CCCCCCCCC[C@H]1C(=O)O[C@H](C)[C@@H]1O	u	nsP2 cell sec=u;CHIKV NSP2 FL=u;Furin counterscr=-9%[33.5 µM];NS23 peptide cs=-8%[33.5 µM];Papain cs=u;nsP2pro confirm=u;HCV NS3 4A cs=i
CC(C)(C)OC(=O)N1CCN(c2ccc(NCc3ccc(-c4ccc(C#N)cc4)o3)nc2)CC1	0%
C=CC(=O)N1C/C(=C\c2ccc([N+](=O)[O-])cc2)C(=O)/C(=C/c2ccc([N+](=O)[O-])cc2)C1	3.5µM*!	nsP2 cell sec=u;CHIKV NSP2 FL=u;Furin counterscr=-14%;NS23 peptide cs=2.9µM*;Papain cs=-14%;nsP2pro confirm=u;HCV NS3 4A cs=i
